From PubChem BioAssay
Where “and” joins values, the source holds several entries; their conditions need not be identical. Identical values can stand only once. Calls of active or inactive are those of the source. Unless noted, how the calls were made is not given here.

Columns and labels:
[1] = compounds altering circadian rhythm period length – cell-based, LOPAC library, luminescence reporter (AID 2774); conditions: circadian reporter cells, at 7 µM, actives lie on both sides;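 further: values are relative to mean of DMSO wells on each plate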
[2] = system: Hepatitis C virus NS3 helicase; assay: blockers of NS3h binding to ssDNA – biochemical, fluorescence polarization, LOPAC1280 library, primary screen (AID 687035; in the data active means inhibition above about 37%); conditions: Purified HCV NS3 helicase, Cy5-dT15 ssDNA binding fluorescence polarization; stronger effect = higher value; concentration not given here
[3] = compounds altering Cy5-DNA-NS3h complex signal – biochemical, LOPAC1280, artefact control for HCV NS3 helicase inhibitor project (AID 687037); conditions: Cy5-DNA-NS3h complex fluorescence interference counterscreen
[4] = system: Aerobactin synthetase IucA (Klebsiella pneumoniae); assay: inhibition of K. pneumoniae IucA enzyme – biochemical, Tocris library, absorbance (AID 1345561); conditions: purified IucA enzyme assay, absorbance (OD) read-out; stronger effect = lower value;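 tested at 8 µM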;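 further: 100% = enzyme without compound and 0% = no enzyme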
[5] = viability loss with induced miR-34 in A549 – imaging, A549 dox-inducible miR-34, nuclei and caspase counts, primary screen (AID 1347080;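 active means compounds whose cell count with miR-34 switched on is under 0.7 times the count with it off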); conditions: A549 miR-34 inducible, Hoechst nuclei count, 48 h
[6] = blockers of cellular phospholipid synthesis – cell-based, LOPAC library, screen 4, primary screen (AID 1347384); conditions: animal cells, phospholipid biosynthesis inhibition screen; at 10 µM
[7] = galactose survival enhancers in mitochondrial complex I cybrids – cell-based, galactose medium, ATP luminescence, primary screen (AID 1645843;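 active means z-score of at least 1.8 in each of two replicates, scored against plate mean and spread of sample wells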;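 further: positive z means more ATP and so rescue of galactose-driven cybrid death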); conditions: complex I mutant cybrid cells, 72 h, stronger effect = higher value
[8] = stronger effect = lower value, cell number ratio, induced over uninduced
[9] = measured here: relative caspase fold change +Dox/-Dox
[10] = measured here: total cells with miR-34 induction, stronger effect = lower value
[11] = measured here: total cells without miR-34 induction

SMILES: O=c1[nH]c2cc([N+](=O)[O-])c([N+](=O)[O-])cc2[nH]c1=O
- period change [1]: 0.075 h (inactive)
- inhibition [2]: -4% (inactive)
- fluorescence ratio (interference) [3]: 1 (inactive)
- remaining activity [4]: 109% (inactive)
- fold change [5, 8]: 0.955 (inactive) and 0.937 (inactive)
- fold change [5, 9]: 1 and 0.778
- cell count [5, 10]: 9840 and 7960
- cell count [5, 11]: 10300 and 8490
- outcome [6]: inactive
- z-score [7]: -0.11 (inactive) and 0.22 (inactive)

SMILES: CCCCCCCC/C=C\CCCCCCCC(=O)NCCO
- period change [1]: 0.02 h (inactive)
- inhibition [2]: -1% (inactive)
- fluorescence ratio (interference) [3]: 1 (inactive)
- remaining activity [4]: 112% (inactive)
- fold change [5, 8]: 1.03 (inactive) and 1.01 (inactive) and 0.976 (inactive)
- fold change [5, 9]: 0.948 and 0.828 and 0.812
- cell count [5, 10]: 10400 and 5960 and 9000
- cell count [5, 11]: 10100 and 5900 and 9210
- outcome [6]: inactive
- z-score [7]: -1.28 (inactive) and -0.79 (inactive)

SMILES: O=C1NC(c2cccc([N+](=O)[O-])c2)=CCN1c1ccccc1O
- period change [1]: -0.125 h (inactive)
- inhibition [2]: -4% (inactive)
- fluorescence ratio (interference) [3]: 1 (inactive)
- remaining activity [4]: 111% (inactive)
- fold change [5, 8]: 0.967 (inactive) and 1.03 (inactive) and 0.928 (inactive)
- fold change [5, 9]: 1.12 and 1.35 and 0.882
- cell count [5, 10]: 10200 and 5990 and 8100
- cell count [5, 11]: 10600 and 5810 and 8730
- outcome [6]: inactive
- z-score [7]: -0.245 (inactive) and 1.08 (inactive)

SMILES: COc1ccccc1N1CCN(CCCCN2C(=O)c3ccccc3C2=O)CC1
- period change [1]: 0.18 h (inactive)
- inhibition [2]: -3% (inactive)
- fluorescence ratio (interference) [3]: 1 (inactive)
- remaining activity [4]: 97.1% (inactive)
- fold change [5, 8]: 1.11 (inactive) and 0.969 (inactive)
- fold change [5, 9]: 1.56 and 0.971
- cell count [5, 10]: 9310 and 9300
- cell count [5, 11]: 8410 and 9600
- outcome [6]: inactive
- z-score [7]: -0.155 (inactive) and -0.92 (inactive)

SMILES: N[C@@H](CS(=O)O)C(=O)O
- period change [1]: 0.04 h (inactive)
- inhibition [2]: -5% (inactive)
- fluorescence ratio (interference) [3]: 0.9 (inactive)
- remaining activity [4]: 124% (inactive)
- fold change [5, 8]: 1.01 (inactive) and 0.998 (inactive)
- fold change [5, 9]: 1.54 and 0.698
- cell count [5, 10]: 10700 and 8340
- cell count [5, 11]: 10600 and 8360
- outcome [6]: inactive
- z-score [7]: 0.58 (inactive) and 0.25 (inactive)

SMILES: NC[C@@H]1O[C@H](C23CC4CC(CC(C4)C2)C3)Cc2c1ccc(O)c2O
- period change [1]: 0.01 h (inactive)
- inhibition [2]: -3% (inactive)
- fluorescence ratio (interference) [3]: 0.9 (inactive)
- remaining activity [4]: 123% (inactive)
- fold change [5, 8]: 1.09 (inactive) and 0.908 (inactive)
- fold change [5, 9]: 1.75 and 0.979
- cell count [5, 10]: 4260 and 7980
- cell count [5, 11]: 3890 and 8790
- outcome [6]: inactive
- z-score [7]: -1.5 (inactive) and -0.775 (inactive)

SMILES: N=C(N)SCCc1cnc[nH]1
- period change [1]: 0.045 h (inactive)
- inhibition [2]: -3% (inactive)
- fluorescence ratio (interference) [3]: 1 (inactive)
- remaining activity [4]: 120% (inactive)
- fold change [5, 8]: 0.923 (inactive) and 0.986 (inactive)
- fold change [5, 9]: 1.08 and 0.938
- cell count [5, 10]: 8720 and 7870
- cell count [5, 11]: 9460 and 7980
- outcome [6]: inactive
- z-score [7]: 0.08 (inactive) and 0.435 (inactive)

SMILES: CC(/C=C/c1cccc(Oc2ccc(F)cc2)c1)N(O)C(N)=O (stereo not given)
- period change [1]: -0.095 h (inactive)
- inhibition [2]: 0% (inactive)
- fluorescence ratio (interference) [3]: 1 (inactive)
- remaining activity [4]: 129% (inactive)
- fold change [5, 8]: 1.07 (inactive) and 0.882 (inactive) and 0.954 (inactive)
- fold change [5, 9]: 1.69 and 1.06 and 0.78
- cell count [5, 10]: 8210 and 4190 and 6640
- cell count [5, 11]: 7700 and 4750 and 6960
- outcome [6]: inactive
- z-score [7]: -1.33 (inactive) and -0.775 (inactive)

SMILES: CC[C@H](NC(=O)c1c(C)c(-c2ccccc2)nc2ccccc12)c1ccccc1
- period change [1]: 0.09 h (inactive)
- inhibition [2]: 1% (inactive)
- fluorescence ratio (interference) [3]: 1 (inactive)
- remaining activity [4]: 110% (inactive)
- fold change [5, 8]: 1.28 (inactive) and 0.912 (inactive)
- fold change [5, 9]: 1.6 and 0.801
- cell count [5, 10]: 6890 and 7500
- cell count [5, 11]: 5390 and 8230
- outcome [6]: inactive
- z-score [7]: 1.77 (inactive) and 1.96 (inactive)

SMILES: S=C(S)N1CCCC1
- period change [1]: 0.08 h (inactive)
- inhibition [2]: -2% (inactive)
- fluorescence ratio (interference) [3]: 1 (inactive)
- remaining activity [4]: 87.7% (inactive)
- fold change [5, 8]: 0.892 (inactive) and 0.97 (inactive)
- fold change [5, 9]: 1.02 and 0.891
- cell count [5, 10]: 6850 and 8740
- cell count [5, 11]: 7680 and 9010
- outcome [6]: inactive
- z-score [7]: -1.38 (inactive) and -1.23 (inactive)

SMILES: N[C@H](C(=O)O)c1cc(O)cc(O)c1
- period change [1]: 0.11 h (inactive)
- inhibition [2]: -1% (inactive)
- fluorescence ratio (interference) [3]: 1.1 (inactive)
- remaining activity [4]: 115% (inactive)
- fold change [5, 8]: 1.01 (inactive) and 0.963 (inactive)
- fold change [5, 9]: 1.04 and 0.77
- cell count [5, 10]: 10300 and 8780
- cell count [5, 11]: 10200 and 9120
- outcome [6]: inactive
- z-score [7]: 0.215 (inactive) and -0.05 (inactive)

SMILES: CCn1c(=O)[nH]c2cc(Cl)c(Cl)cc21
- period change [1]: 0.01 h (inactive)
- inhibition [2]: -2% (inactive)
- fluorescence ratio (interference) [3]: 1 (inactive)
- remaining activity [4]: 114% (inactive)
- fold change [5, 8]: 0.936 (inactive) and 0.878 (inactive)
- fold change [5, 9]: 1.34 and 0.845
- cell count [5, 10]: 8830 and 7930
- cell count [5, 11]: 9440 and 9020
- outcome [6]: inactive
- z-score [7]: 0.275 (inactive) and 0.885 (inactive)

SMILES: C=CCN1CCc2cc(O)c(O)cc2C(c2ccccc2)C1 (stereo not given)
- period change [1]: 0.045 h (inactive)
- inhibition [2]: -4% (inactive)
- fluorescence ratio (interference) [3]: 0.9 (inactive)
- remaining activity [4]: 113% (inactive)
- fold change [5, 8]: 0.956 (inactive) and 0.974 (inactive)
- fold change [5, 9]: 1.26 and 0.531
- cell count [5, 10]: 10300 and 8820
- cell count [5, 11]: 10700 and 9060
- outcome [6]: inactive
- z-score [7]: -1.29 (inactive) and -0.785 (inactive)

SMILES: COC1(C2=NCCN2)COc2ccccc2O1 (stereo not given)
- period change [1]: 0.04 h (inactive)
- inhibition [2]: -3% (inactive)
- fluorescence ratio (interference) [3]: 0.9 (inactive)
- remaining activity [4]: 126% (inactive)
- fold change [5, 8]: 0.986 (inactive) and 0.983 (inactive)
- fold change [5, 9]: 1.8 and 0.411
- cell count [5, 10]: 10100
- cell count [5, 11]: 10300 and 10200
- outcome [6]: inactive
- z-score [7]: -0.135 (inactive) and -0.24 (inactive)
